A selection: hits, their analogues and other compounds. The true share with any hit is near 3.4%.
GPR151 activ: activators of human GPR151 | Q8TDV0 | PathHunter beta-arrestin GPR151 cells, luminescence | activation, % at 11.2 µM | 650,000 compounds, 1% hits | AID 1508602; in the data active = activation above about 4.9%
Target sequence (Q8TDV0 whole entry, looked up): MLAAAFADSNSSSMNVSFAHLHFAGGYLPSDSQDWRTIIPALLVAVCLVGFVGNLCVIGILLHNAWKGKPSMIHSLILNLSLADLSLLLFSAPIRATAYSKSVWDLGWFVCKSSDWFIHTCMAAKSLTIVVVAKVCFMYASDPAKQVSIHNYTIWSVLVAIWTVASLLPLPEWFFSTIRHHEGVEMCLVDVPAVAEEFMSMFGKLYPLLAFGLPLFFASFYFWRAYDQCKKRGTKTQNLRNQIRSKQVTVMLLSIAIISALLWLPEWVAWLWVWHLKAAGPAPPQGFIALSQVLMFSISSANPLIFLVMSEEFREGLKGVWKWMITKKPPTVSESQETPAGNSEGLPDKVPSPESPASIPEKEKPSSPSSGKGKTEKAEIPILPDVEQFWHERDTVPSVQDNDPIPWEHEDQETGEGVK
TEAD-YAP block: TEAD-YAP interaction inhibition. HEK-TIYL cells, TEAD-Gal4/YAP UAS-luciferase luminescence. inhibition, % at 9.12 µM. 640,000 compounds, 1.4% hits; in the data active = inhibition above about 32%
FBW7 act: human FBW7 E3 ligase activation, primary screen. Q969H0. AlphaScreen FBW7–phospho-cyclin E peptide binding, activator screen. normalized activity (activation), % at 26.1 µM. 650,000 compounds, 0.13% hits. AID 1259310; in the data active = normalized activity above about 1.9%;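 note: purified mutant Fbw7 with reduced substrate affinity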
MITF inh: blocks human microphthalmia-associated transcription factor. O75030. AlphaScreen MITF homodimerization, bead proximity signal. inhibition, % at 2.6 µM. 650,000 compounds, 0.91% hits; in the data active = inhibition above about 50%
GPR151 confirm: human GPR151 activation, confirmation screen | AID 1508609 | shares compounds with GPR151 activ | 6,700 tested, under 10 active | GPR151 PathHunter beta-arrestin cells, luminescence, 90 min; % of EA-reagent control over plate median | activation, % at 11.2 µM;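 active = mean percent activation across replicates above the confirmation screen cutoff of 4.91%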
GPR119 ag: counter-screen for GPR151 activators: effect on human GPR119; 6,700 compounds, 0.3% hits; shares compounds with GPR151 activ; activation, % at 11.2 µM; GPR119 PathHunter beta-arrestin cells, luminescence, 90 min; 0 = compound-well median, 100 = enzyme-acceptor control;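 active = mean percent activation in the counterscreen above 29.09%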;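 note: counterscreen on off-target GPR119 to flag nonselective hits from the GPR151 activator screen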
Of the large screens only hits and unclear results are named; the others gave an inactive call (follow-up assays come after a bar, where shown); ! = a repeat was not active.

CN(C)S(=O)(=O)c1cccc(C(=O)n2ncc(C#N)c2N)c1	GPR151 activ 5.3 | GPR151 confirm inactive | GPR119 ag inactive
COc1cc(Nc2nc(Nc3ccccn3)nc3c2ncn3-c2ccsc2)cc(OC)c1OC	none
COCCn1c(=NC(=O)CCS(=O)(=O)c2ccccc2)sc2cc(OC)ccc21	GPR151 activ 6.7 | GPR151 confirm inactive | GPR119 ag inactive
Nc1c(C(=O)Nc2ccccc2)sc2nc3c(cc12)CCC3	none
CCCCN(/C=N/S(=O)(=O)c1ccccc1)CCCC	GPR151 activ 11 | GPR151 confirm inactive | GPR119 ag inactive
Cc1nn(C)c(C)c1-c1ccc2nc(C(C)C)[nH]c(=O)c2c1	GPR151 activ 5.6 | GPR151 confirm inactive | GPR119 ag inactive
Cc1ccc(OCC(=O)N2CCN(C(=O)COc3ccc4ccccc4c3)CC2)cc1	none
COc1ccc(N2C(=O)CC(N(CCc3ccc(OC)c(OC)c3)C(=O)c3ccccc3)C2=O)cc1 (configuration not stated)	GPR151 activ 5.2 | GPR151 confirm inactive | GPR119 ag inactive
COc1ccccc1N(CC(=O)Nc1ccccc1C(=O)NCC(C)C)S(C)(=O)=O	GPR151 activ 13.4 | GPR151 confirm inactive | GPR119 ag inactive
CCN(CCn1cccn1)c1nc2nonc2nc1NC1CCCC1	none
C/C(=N\NC(=O)C(F)(F)F)c1ccc(Cl)cc1Cl	none
O=C(/C=C/c1ccc(Cl)cc1)Nc1ccc(Br)cc1	none
CN1CC[C@H](Oc2ccc(C(=O)Nc3ccc4[nH]ncc4c3)cn2)C1	none
COc1ccc(N(CC(=O)Nc2ccccc2-c2ccccc2)S(C)(=O)=O)cc1	GPR151 activ 14.5 | GPR151 confirm inactive | GPR119 ag inactive
COC(=O)c1nnn(-c2nonc2OC)c1C	none
O=C(Cn1c(=O)oc2cc(S(=O)(=O)N3CCCCCC3)ccc21)NC1CCCCC1	none
CCOC(=O)C1=C(C)NC2=C(C(=O)CC(c3ccc(Cl)cc3)C2)C1c1cccc(OC)c1OC (configuration not stated)	GPR151 activ 21 | GPR151 confirm inactive | GPR119 ag inactive
Cc1ccc(-c2ccccc2)n1-c1ccc(C(=O)O)cc1	none
CC(C)C(=O)Nc1ccc(NC(=O)c2ccccc2F)cn1	none
O=C(NC1CC1)C1CCC(=O)N1C1CCCCC1 (configuration not stated)	GPR151 activ 8.5 | GPR151 confirm inactive | GPR119 ag inactive
CC(=O)c1cccc(NC(=O)c2cnn3c(C(F)(F)F)cc(-c4ccco4)nc23)c1	GPR151 activ 5.1 | GPR151 confirm inactive | GPR119 ag inactive
COc1cc(C(=O)N2CCc3c(F)c(F)c(F)c(F)c32)cc(OC)c1OC	none
CCOC(=O)N1CCN(c2c(NCc3ccc(Cl)cc3)c(=O)c2=O)CC1	GPR151 activ 4.9, TEAD-YAP block 53 | GPR151 confirm inactive | GPR119 ag inactive
O=C(Nc1nc(-c2ccncc2)cs1)c1ccccc1I	GPR151 activ 6.3 | GPR151 confirm inactive | GPR119 ag inactive
CCOC(=O)c1c(-c2ccc(C)cc2)csc1NC(=O)CC	GPR151 activ 5.1 | GPR151 confirm inactive | GPR119 ag inactive
CCN(c1ccccc1)S(=O)(=O)c1ccc(F)c(C(=O)Nc2ccc(OC)cc2)c1	GPR151 activ 8.7 | GPR151 confirm inactive | GPR119 ag inactive
Cc1cccc(C(C)C)c1NC(=O)CCS(=O)(=O)c1ccc2c(c1)SCC(=O)N2	GPR151 activ 5.5 | GPR151 confirm inactive | GPR119 ag inactive
CC(=O)NC1=NN(C(C)=O)C(C)(c2ccc(NC(C)=O)cc2)S1 (configuration not stated)	none
CC(C)C(NC(=O)c1ccccc1F)C(=O)OCC(=O)c1ccc(F)cc1 (configuration not stated)	GPR151 activ 9.3 | GPR151 confirm inactive | GPR119 ag inactive
CCOC(=O)c1ccc(NC(=O)CN2C(=O)C(CC)SC(CC)C2=O)cc1 (configuration not stated)	GPR151 activ 6.4 | GPR151 confirm inactive | GPR119 ag inactive
COc1ccc(NC(=S)N2CCC(N(C)C(C)C)CC2)cc1	GPR151 activ 5.9 | GPR151 confirm inactive | GPR119 ag inactive
CCOc1ccc2nc(Nc3nc(C)cc(-c4ccccc4)n3)nc(C)c2c1	none
CCCCc1ccc(-c2nc(Nc3cc(Oc4ccc(F)cc4)cc([N+](=O)[O-])c3)c3ccccc3n2)cc1	none
O=C(CSc1nc2[nH]ncc2c(=O)n1-c1ccccc1)Nc1ccc([N+](=O)[O-])cc1Cl	none
COc1cccc(/C=N/NC(=O)c2ccc(O)cc2)c1O	none
O=C(c1cnn(-c2ccccc2)c1-n1cccc1)N1CCN(c2ccccn2)CC1	none
CCOc1cccc(-c2cc(C(=O)N/N=C(\C)c3cccs3)[nH]n2)c1	none
COc1ccccc1N=C1S/C(=C\c2ccccc2)C(=O)N1c1ccccc1OC	none
Cc1ccc(N(CC(=O)NCCC2=CCCCC2)S(C)(=O)=O)cc1Cl	GPR151 activ 15.4 | GPR151 confirm inactive | GPR119 ag inactive
C/C(CC(=O)Nc1cc([N+](=O)[O-])ccc1C)=N\NC(=O)C(=O)NCCO	GPR151 activ 8.3 | GPR151 confirm inactive | GPR119 ag inactive
FC(F)(F)c1ccc(Cn2cnc3c(NC4CCN(Cc5ccccc5)CC4)nc(Nc4ccc(C(F)(F)F)cc4)nc32)cc1	GPR151 activ 5.9 | GPR151 confirm inactive | GPR119 ag inactive
COc1ccc(CCNc2ccnc(Nc3ccc(N4CCOCC4)cc3)n2)cc1	GPR151 activ 8.3, TEAD-YAP block 78 | GPR151 confirm inactive | GPR119 ag 60
O=C(CCC1CCCCC1)Nc1nn[nH]n1	GPR151 activ 7.7 | GPR151 confirm inactive | GPR119 ag inactive
CCOC(=O)C1=C(CN2CCN(CC)CC2)NC(=O)NC1c1cc(C)ccc1C (configuration not stated)	GPR151 activ 7.5 | GPR151 confirm inactive | GPR119 ag inactive
CCOC(=O)c1c(/N=C/c2c(CO)cnc(C)c2O)sc2c1CCCC2	none
CCN(CC)C(=O)C1CCCN(c2cc(C(=O)NCCN(C(C)C)C(C)C)ccn2)C1 (configuration not stated)	GPR151 activ 6.2 | GPR151 confirm inactive | GPR119 ag inactive
Cc1cccc2c(Nc3ccc4c(c3)OCO4)nc(CN3CCCCC3CCO)nc12 (configuration not stated)	none
CCCCOC(=O)C1C2C=CC3(CN(C4CCCCC4)C(=O)C13)O2 (configuration not stated)	GPR151 activ 5.8 | GPR151 confirm inactive | GPR119 ag inactive
O=C(CN1CC(=O)N2CCCC2C1=O)NCCc1ccc(Cl)cc1 (configuration not stated)	GPR151 activ 7.8 | GPR151 confirm inactive | GPR119 ag inactive
C1=CCC(CN2CCN(C3CCCC3)CC2)CC1 (configuration not stated)	GPR151 activ 5.1 | GPR151 confirm inactive | GPR119 ag inactive
CCOC(=O)c1[nH]c(C)c(C(=O)NCc2ccc(OC)cc2)c1C	none
O=C(Nc1ccc2c(c1)OCO2)c1cc(C2CC2)on1	none
COc1ccc(CC(=O)Nc2cnn(-c3cccc(C(=O)Nc4ccc(N5CCOCC5)cc4)c3)c2)cc1	none
CCCc1nc(C(C)(C)O)c(C(=O)OCc2oc(=O)oc2C)n1Cc1ccc(-c2ccccc2-c2nn[nH]n2)cc1	GPR151 activ 11! | GPR151 confirm inactive | GPR119 ag inactive
c1nc(NCCc2ccc3c(c2)OCCO3)c2ccsc2n1	GPR151 activ 5.6, TEAD-YAP block 39 | GPR151 confirm inactive | GPR119 ag inactive

Assay outcomes as filed in PubChem BioAssay.
